Here are results for 40 compounds from PubChem BioAssay (NCATS).

Records with an inconclusive call do not appear. Where a call stands in place of a potency, no number is given. Unmarked numbers belong to inactive results. Activity calls are given as the source filed them. Calls follow the shape of the dose curve; as a rule, active = well fitted cell-killing curve with a large enough effect; inconclusive = small, poorly fitted or top-dose-only effect; inactive = flat fitted curve, though single readings scatter.

The nature of the test: qHTS of pediatric cancer cell lines to identify multiple opportunities for drug repurposing: Primary screen for Rh18 cells (AID 1347102). Also: nearly all actives have a fitted effect of over 65% in size. The settings on record: Rh18 rhabdomyosarcoma viability, CellTiter-Glo luminescence, 48 h; series mostly up to 46 µM. From the text: Drug repurposing or repositioning has been offered as a strategy for drug development in oncology programs. This approach has special potential for childhood cancers and other rare or orphan diseases, where the expected return on new drug development has been a disincentive to pharmaceuticals.
In this project we exploit the poly-pharmacology of drugs to discover new indications via phenotypic screening of a panel of 19 well-characterized cell lines derived from solid tumors seen in children and adolescents. The goal is to identify approved drugs with previously unrecognized anticancer properties that has the potential to reveal new mechanisms and biological processes involved in carcinogenesis or drug resistance. We employed a titration-based paradigm (quantitative high-throughput screening or qHTS), where all compounds were tested at multiple concentrations for their effect on cell viability. Concentration-response curves (CRCs) were derived directly from the primary screen, and both potency and efficacy values were used to identify compounds with robust bioactivity profiles. We screened the NIH Chemical Genomics Center (NCGC) Pharmaceutical Collection (NPC) and Mechanism Interrogation Plate (MIPE) small molecule collections of approved and investigational compounds against these cell lines; and measured metabolically active cells after 48 hours of compound treatment as a proxy for cell viability.
Assay Submitter: Nathalia J. Martinez, National Center for Advancing Translational Sciences, National Institutes of Health, Rockville, MD, USA; email: natalia.martinez@nih.gov
[1] Shen, M et al. Quantitative high-throughput phenotypic screening of pediatric cancer cell lines identifies multiple opportunities for drug repurposing. Oncotarget 2017 Dec 19;9(4):4758-4772. PMID 29435139.
The cells were obtained from University of North Carolina (UNC), Pediatric Preclinical Testing Program (PPT), and Coriell Institute (CI).
qHTS cell viability assay:
Cells were assayed in growth media at a density of 500-1,000 cells/well. Five microliters of cells were dispensed into 1,536-well, white, solid-bottom, TC-treated plates (Greiner Bio One) using a multidrop dispenser and incubated at 37 degrees C, 5% CO2, under a humidified atmosphere for 5 hours. Twenty-three nanoliters of compounds and controls (neutral control DMSO or positive control bortezomib at final concentration of 2.3 µM) were subsequently transferred by Kalypsys pintool. For primary screens, the MIPE collection was tested at 11-point dilutions (final concentrations range from 0.78 nM to 46 µM) and the NPC collection at 8-point dilutions (final concentrations range from 0.59 nM to 46 µM). Compounds tested in follow-up screens were assayed at 11-point dilutions. Cells were incubated for 48 hours, followed by addition of 3 µL of CellTiter-Glo (Promega). After a 15 min incubation at room temperature, samples were analyzed for luminescence intensity using a ViewLux High-throughput CCD imager equipped with clear filters.
Background: qHTS replaces the single test concentration by a dilution series.
As to `C[C@@H]1CN(c2c(F)c(F)c3c(=O)c(C(=O)O)cn(C4CC4)c3c2F)C[C@H](C)N1`, the Potency result was “inactive”.

As for `NC(CSCC(=O)O)C(=O)O` (stereo not given), the Potency result is “inactive”.

As to `CCN(CC)CCOC(=O)C1(C2CCCCC2)CCCCC1`, the Potency result is “inactive”.

Turning to `C/C(=C(\CCOP(=O)(O)O)SC(=O)c1ccccc1)N(C=O)Cc1cnc(C)nc1N`, the activity change, negative = cytotoxic is 28.8% [at 4.84 µM].

Turning to `CCOC(=O)c1ccc(O)cc1`, the Potency entry is “inactive”.

As for `CCC(=O)c1ccc(O)cc1`, the Potency result was “inactive”.

Regarding `CC1=C(/C=C/C(C)=C/C=C/C(C)=C/C(=O)O)C(C)(C)CCC1`, the Potency result is “inactive”.

As to `CCCOC(=O)c1ccccc1`, the Potency entry is “inactive”.

For `O=C(O)c1ccccc1O`, the Potency entry was “inactive”.

`CC1(C)[C@@H]2CC[C@@]1(C)C(=O)C2`: the Potency result is “inactive”.

Consider `CN(C)CCOC(C)(c1ccccc1)c1ccccn1` (stereo not given), for which the Potency entry is “inactive”.

`Cc1cccc(Nc2cc(Cl)nc(SCC(=O)O)n2)c1C`: the Potency entry was “inactive”.

Consider `CC(=O)c1ccc2c(c1)N(CCCN(C)C)c1ccccc1S2`, for which the Potency entry was “inactive”.

For the compound `CC(C)(C)C(=O)C(Oc1ccc(Cl)cc1)n1ccnc1` (stereo not given), the Potency entry is “inactive”.

Regarding `CC1(C)Oc2ccc(C#N)cc2[C@@H](N2CCCC2=O)[C@@H]1O`, the Potency entry was “inactive”.

With `O=c1[nH]c(=O)c2[nH]c(=O)[nH]c2[nH]1`, the activity change, negative = cytotoxic was 4.04% [at 9.22 µM].

`CC(O)CN(CCN(CC(C)O)CC(C)O)CC(C)O` (stereo not given): the Potency entry is “inactive”.

As to `CCn1cc(C(=O)O)c(=O)c2cnc(N3CCNCC3)nc21`, the Potency entry was “inactive”.

With `Cn1c(=O)c2c(ncn2CC2OCCO2)n(C)c1=O`, the Potency result was “inactive”.

Regarding `CN1[C@@H]2CC(OC(=O)[C@H](CO)c3ccccc3)C[C@H]1[C@@H]1O[C@@H]12` (stereo not given in full), the Potency entry is “inactive”.

Turning to `Cc1cc(CC(=O)O)n(C)c1C(=O)c1ccc(Cl)cc1`, the Potency entry was “inactive”.

Turning to `CCCCOc1cc(C(=O)OCCN(CC)CC)ccc1N`, the Potency result was “inactive”.

Regarding `OC[C@H]1O[C@@H](O[C@@H]2[C@@H](CO)O[C@](O)(CO)[C@H]2O)[C@H](O)[C@@H](O)[C@H]1O`, the Potency entry is “inactive”.

As to `O=Cc1ccccc1C=O`, the Potency result was “inactive”.

Turning to `CC1=C(CC(=O)O)c2cc(F)ccc2/C1=C\c1ccc(S(C)=O)cc1` (stereo not given), the Potency entry is “inactive”.

On to `Cc1ccc(C(C)C)cc2c(C)ccc1-2`, for which the Potency entry was “inactive”.

Turning to `Nc1cc(=O)[nH]c(N)n1`, the Potency result is “inactive”.

As to `CCCCC(CC)COC(=O)c1ccccc1O` (stereo not given), the Potency entry was “inactive”.

On to `CC(C)(C)NCC(O)COc1ccc(NC(=O)NC2CCCCC2)cc1` (stereo not given), for which the Potency entry is “inactive”.

For `CC1CC(OC(=O)C(O)c2ccccc2)CC(C)(C)N1C` (stereo not given), the Potency result was “inactive”.

As for `CCCCCCCCCCCCCCCCCCOCC(O)CO` (stereo not given), the Potency entry is “inactive”.

Take `C[C@]12C[C@H](O)[C@H]3[C@@H](CCC4=CC(=O)CC[C@@]43C)[C@@H]1CC[C@@H]2C(=O)CO`: the Potency result was “inactive”.

As to `CC[C@@]1(c2ccccc2)NC(=O)N(C)C1=O`, the Potency entry was “inactive”.

Consider `OCC(CO)N[C@H]1C[C@](O)(CO)[C@@H](O)[C@H](O)[C@H]1O`, for which the Potency result is “inactive”.

`CN(C)CCN(Cc1ccccc1)c1ccccn1`: the Potency entry was “inactive”.

Turning to `CCCCC/C(C=O)=C\c1ccccc1`, the Potency entry was “inactive”.

With `CC(=O)CCC(=O)O`, the Potency entry is “inactive”.

Turning to `Oc1ccc(C(O)CNCCCCCCNCC(O)c2ccc(O)c(O)c2)cc1O` (stereo not given), the Potency result was “inactive”.

`Cc1cc(C(C#N)c2ccc(Cl)cc2)c(Cl)cc1NC(=O)c1cc(I)cc(I)c1O` (stereo not given): the Potency entry was “inactive”.

With `C[C@@H](O)[C@H](N)C(=O)O`, the Potency result is “inactive”.
